# The list is not random: actives were taken first. Their share in the collection is about 7.9%.
# HCV inh: HCV inhibition. Potency, µM (highest dose often 41.8 µM), usual class: inhibitors. Huh7.5.1 HCVcc-Cre infection, luciferase reporter, 44 h. 340,000 tested, 3.4% active; active = well fitted inhibition curve with a large enough effect; inconclusive = small, poorly fitted or top-dose-only effect, or another doubt; inactive = no such curve, though single readings can be large or run the other way
#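 Luciferase read-out (15 sec integration) after a 15 min room-temperature substrate step quantifies HCVcc-Cre infection. Cells, 1,000 per well, had compound added 4 h post-plating, then virus at ~0.5 moi, and were cultured 44 h.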
# Lassa entry inh: blocks Lassa virus binding to or entry into cells; Lassa virus pseudotype entry inhibition, cell reporter; Potency, µM (top dose mostly 37.9 µM), most hits filed as inhibitors; 300,000 tested, 1.2% active; calls by dose curve; tested in HEK293 cells; also: nearly all actives have a fitted effect of over 50% in size
# HCMV antiviral: human cytomegalovirus inhibition | HFF cells, HCMV-luciferase reporter, 72 h; stronger effect = lower value | activity change, negative = inhibition, % at 57.5 µM | 410,000 tested, 4.5% active; in the data active = activity change below about -60%; inconclusive = no clear call, values can overlap the other calls; inactive = above about -39%
#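 Compounds were evaluated in HFFs infected with an HCMV luciferase reporter virus (MOI 1 PFU/cell). Luciferase in lysates collected 72 h post infection served as the replication measure.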
# FMDV antiviral: blocks foot and mouth disease virus; 410,000 tested, 1.2% active; Potency, µM (top dose mostly 57.9 µM), hits mostly inhibitors; FMDV antiviral cell-based qHTS; calls by dose curve; tested in HEK293T cells; also: read-out not given here; nearly all actives have a fitted effect of over 45% in size
# Marburg entry inh: inhibitors of Marburg virus binding or cell entry | AID 540276 | Marburg virus pseudotyped entry inhibition, cell reporter | Potency, µM (titrated, usually from 37.8 µM), hits mostly inhibitors | 300,000 tested, 1.8% active; calls by dose curve; tested in HEK293 cells
# Hits are given with their value; – = inactive; ? = inconclusive; · = not tested or not shown; ! = repeats disagree; [ ] = remark or other dose.
SMILES,HCV inh,Lassa entry inh,HCMV antiviral,FMDV antiviral,Marburg entry inh
CCOc1ccc(N(Cc2cc3cc(OC)ccc3[nH]c2=O)C(=O)C2CCCO2)cc1 (stereo not drawn),–,–,–,–,–
CC(C)SCC(=O)Nc1ncc2c(n1)-c1ccccc1CC2,?,?,-64,–,–
N#CC1=C(N)Oc2cc(O)ccc2C1c1ccc2c(c1)OCO2 (stereo not drawn),–,–,–,–,–
Cc1ccc(S(=O)(=O)Nc2c(C)n(C)n(-c3ccccc3)c2=O)cc1C(=O)NCc1ccco1,32µM,?,–,–,?
COc1cc(/C=N/N2CCOCC2)ccc1OCc1ccccc1,–,–,-105.5,–,?
CC(=O)c1cccc(NC(=O)Cn2c(=O)oc3cc(S(=O)(=O)NCc4ccccc4)ccc32)c1,·,–,–,–,·
O=C(Cn1ncc2c(=O)oc3ccccc3c21)NCc1ccc(Cl)cc1,·,–,–,–,–
CCN1Cc2cccc(C(=O)Nc3ccc(F)cc3)c2C1=O,·,?,–,–,?
CCN(CC)S(=O)(=O)c1ccc(/C=C/C(=O)Nc2ccc(F)cc2F)cc1,?,·,-68.6,?,–
COc1ccc(C(=O)Nc2ccc(C)cn2)c(OC)c1,10µM,0.651µM,-76.4,1.78µM,1.03µM
CC(=O)c1ccc(NC(=O)COC(=O)c2c3c(nc4ccccc24)/C(=C\c2cccs2)CCC3)cc1,?,?,?,?,8.91µM
COc1cc(NS(=O)(=O)c2ccc3c(c2)oc(=O)n3C)cc(OC)c1OC,10µM,·,?,–,·
CCc1ccc(NC(=O)c2ccc(F)c(S(=O)(=O)N3CCc4ccccc4C3)c2)cc1,·,?,-68.0,–,·
O=C(c1ccco1)N1CCCC(N2CCN(c3cccc(C(F)(F)F)c3)CC2)C1 (stereo not drawn),22µM,?,–,–,–
O=c1c(-c2ccc(Cl)cc2)nc2cnc(N3CCOCC3)nc2n1C[C@H]1CCCO1,·,·,·,–,·
CCOCCc1nnc(NC(=O)C(=O)c2cc(C)n(-c3cccc(Cl)c3)c2C)s1,·,–,–,–,–
Nc1ccc(C(=O)OCc2nc3cc4ccccc4cc3[nH]2)cc1,–,2.59µM,-93.1,–,1.64µM
CCN(CC)S(=O)(=O)c1ccc2oc(C(=O)Nc3ccc(Br)cc3F)c(C)c2c1,·,–,–,–,·
CCOC(=O)c1c(NC(=O)CSc2nnc(-c3ccccc3C)n2C)sc(C(C)=O)c1C,10µM,–,–,?,–
OCC1OC(n2cnc3c(Cl)ncnc32)C(O)C1O (stereo not drawn),·,·,·,–,·
CCOc1ccc(C2=Nn3c(nnc3-c3ccccc3OC)SC2)cc1,?,0.0231µM,-94.3,–,0.291µM
CSC(=Nc1ccccc1)c1c(O)n(C)c(=O)n(C)c1=O,–,–,–,–,–
CC(=O)c1ccc(N2CCN(CC(O)COC(c3ccccc3)c3ccccc3C)CC2)cc1 (stereo not drawn),11.2µM,–,–,–,?
Fc1ccc([C@H]2CCNC[C@H]2COc2ccc3c(c2)OCO3)cc1,·,·,·,–,16.4µM
COc1cc(NC(=O)Cn2c(=O)n(Cc3ccccc3OC)c(=O)c3cccnc32)cc(OC)c1,·,·,–,?,?
SMILES,HCV inh,Lassa entry inh,HCMV antiviral,FMDV antiviral,Marburg entry inh
Cc1onc(-c2ccccc2Cl)c1C(=O)NCc1ccccc1F,–,·,–,–,·
O=S(=O)(c1ccccc1)N1CCN=C1SCc1ccc(Cl)c(Cl)c1,?,?,-74,–,?
Cc1ccc(C(C)(C)C)cc1S(=O)(=O)N1CCC(C(=O)N2CCN(c3ccc(O)cc3)CC2)CC1,?,2.8µM,?,?,?
Cc1c(O)ccc(/C(Cc2ccc3ccccc3n2)=N\O)c1O,11µM,?,–,–,–
CS(=O)(=O)N1CCc2cc(-c3csc(NC(=O)Cc4cccs4)n3)ccc21,1.41µM,13µM,-94.2,12.6µM,?
O=C(CN1CCCCC1)NCC(=O)Nc1ccc(Br)cc1C(=O)c1ccccc1,11.2µM,?,–,–,?
Cc1c(C(=O)N2CCC(C)CC2)sc2ncnc(N(C)c3ccccc3)c12,?,–,-65.9,?,?
CCOC(=O)c1c(NC(=O)CSc2nc3ccc(C)cc3[nH]2)sc2c1CC(C)(C)NC2(C)C,6.3µM,10µM,–,–,?
O=C(CN1CCOCC1)N/N=C/c1c(O)ccc2ccccc12,?,11µM,–,–,?
C=CCn1c(=N)n(CC(=O)c2ccc(Cl)cc2)c2ccccc21,?,?,–,–,?
CC(C)C[C@@H](CN=[N+]=[N-])N1CCN(C)CCC1=O,–,·,-62,–,·
COc1cccc2cc(C(=O)NCc3ccco3)c(=Nc3ccc(C(=O)O)cc3)oc12,–,–,-78,·,–
NNC(=O)c1[nH]c2ccc([N+](=O)[O-])cc2c1-c1ccccc1,?,·,-89,–,·
Cc1ccc(NC(=O)c2ccc(Cl)c(S(=O)(=O)N3CCCC3)c2)nc1,?,–,?,?,–
COc1cc2c(cc1NC(=S)NC(=O)c1c(OC)cccc1OC)oc1ccccc12,–,·,?,–,–
CCCN1CCN(CCCNC(=S)Nc2ccc3nc(N4CCN(CC)CC4)cc(C)c3c2)CC1,?,·,?,–,·
CCOC(=O)c1c(CN2CCCCC2)n(C)c2cc(Br)c(OC)cc12,?,?,–,–,?
Cc1ccsc1/C=N/Nc1ncc(Cl)cc1Cl,13µM,?,?,–,–
Cc1ccc2[nH]cc(C(=O)NCc3cccs3)c(=O)c2c1,10µM,?,–,·,–
CCC(C(=O)NCc1ccccc1OC)n1nc(C)n2c(cc3sccc32)c1=O (stereo not drawn),·,·,–,–,–
Cn1c(CCN2CCCCC2)nc2cc(NC(=O)COc3ccc(Cl)cc3)ccc21,?,·,-70,–,·
COC(=O)c1ccc(-n2c(C)cc(C(=O)COC(=O)C3=COCCO3)c2C)cc1,–,–,-66.1,–,–
O=C(CCc1nnc2n(Cc3ccccc3Cl)c(=O)c3ccccc3n12)Nc1ccc(F)cc1,·,·,–,–,?
COc1cc(NC(=O)CCCc2c[nH]c3ccccc23)cc(OC)c1,?,·,–,–,·
Cc1cccc(NC(=O)CN(C)S(=O)(=O)c2ccc3c(c2)c(=O)n(C)c(=O)n3C)c1C,·,–,–,–,–
SMILES,HCV inh,Lassa entry inh,HCMV antiviral,FMDV antiviral,Marburg entry inh
CCn1c(=NC(=O)c2ccc(S(=O)(=O)N3CCOCC3)cc2)sc2cccc(OC)c21,10µM,?,–,?,?
COCCCNC(=O)CCC(=O)N1Cc2ccccc2Oc2ncccc21,·,–,–,–,·
CCCC(=O)Oc1ccc2c(C)cc(=O)oc2c1,–,–,–,–,?
CN(Cc1cnc2nc(N)nc(N)c2n1)c1ccc(C(=O)N[C@@H](CCC(=O)O)C(=O)O)cc1,?,?,-99.3,?,0.0398µM!
O=C(N/N=C/c1ccco1)c1cc(-c2ccc3ccccc3c2)n[nH]1,–,?,?,–,13µM
Cc1ccccc1NC(=O)c1cccc2nc3ccccc3nc12,?,–,-73,–,–
COc1cc(Nc2ncc3c(n2)CCN(Cc2cccc(C)c2)C3)cc(OC)c1,·,–,–,–,·
